Experimental data taken from PubChem BioAssay AID1920062 (Sanford-Burnham Center for Chemical Genomics, 2024).
In all, about 370,000 compounds went through this assay and about 400 (0.11%) were called active.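 The calls were made as follows: active = activation at 10 µM reaching about 35% in either raw or pattern-adjusted values (limit read from the data); inactive = the rest.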 Shown is part of a subset that was picked to be rich in actives.

target: Atrial natriuretic peptide receptor 2 (Homo sapiens) (UniProt P20594); assay: GC-B stimulated cGMP production enhancers – HEK293 GC-B cells, cGMP TR-FRET, EC30 CNP, primary screen (AID 1920062); settings: at 10 µM, hits give high values, 0% at EC30 CNP, 100% saturating CNP
Sequence (P20594 whole entry, looked up): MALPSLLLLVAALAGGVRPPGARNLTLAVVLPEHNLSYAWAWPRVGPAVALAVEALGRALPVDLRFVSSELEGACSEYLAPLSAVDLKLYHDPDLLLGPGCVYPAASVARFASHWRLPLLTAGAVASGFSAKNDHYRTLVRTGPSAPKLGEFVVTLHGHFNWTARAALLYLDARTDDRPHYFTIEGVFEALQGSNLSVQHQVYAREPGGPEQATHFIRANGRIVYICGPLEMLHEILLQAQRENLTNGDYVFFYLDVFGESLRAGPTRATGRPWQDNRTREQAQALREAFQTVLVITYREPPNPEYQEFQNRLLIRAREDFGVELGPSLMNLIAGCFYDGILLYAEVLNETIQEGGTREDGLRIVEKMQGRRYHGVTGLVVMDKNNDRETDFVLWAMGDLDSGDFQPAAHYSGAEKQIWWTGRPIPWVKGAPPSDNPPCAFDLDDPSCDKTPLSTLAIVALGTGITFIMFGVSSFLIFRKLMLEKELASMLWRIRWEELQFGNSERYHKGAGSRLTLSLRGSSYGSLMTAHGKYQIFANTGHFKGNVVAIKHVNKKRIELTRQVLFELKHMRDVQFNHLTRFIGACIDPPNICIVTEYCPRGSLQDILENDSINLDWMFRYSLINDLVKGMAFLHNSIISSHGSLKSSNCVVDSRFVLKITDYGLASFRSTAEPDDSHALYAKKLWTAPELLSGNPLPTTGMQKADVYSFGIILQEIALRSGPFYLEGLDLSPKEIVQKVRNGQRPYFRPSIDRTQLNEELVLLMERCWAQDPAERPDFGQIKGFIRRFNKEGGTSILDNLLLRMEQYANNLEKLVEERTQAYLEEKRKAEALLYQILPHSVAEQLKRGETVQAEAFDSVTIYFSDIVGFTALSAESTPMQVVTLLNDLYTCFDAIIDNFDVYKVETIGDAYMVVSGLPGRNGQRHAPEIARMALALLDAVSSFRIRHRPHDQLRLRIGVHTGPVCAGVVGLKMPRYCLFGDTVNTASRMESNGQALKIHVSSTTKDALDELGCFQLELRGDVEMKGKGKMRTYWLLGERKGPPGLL

activation, active:
CC(=O)Nc1cc(-c2cccc(CO)c2)cn2c(-c3cccc(C(F)(F)F)c3)cnc12 36.8%
CCOc1c(Br)cc(/C=C2\C(=O)N(CCC#N)N=C2C)cc1OC 51.6%
COc1cc(/C=C2/C(=O)ON=C2C)ccc1OCc1ccccc1F 37.2%
COc1cc(/C=C2/C(=O)ON=C2C)ccc1OCc1cccc(F)c1 38.1%
CCCc1nn(C)c2c(=O)[nH]c(-c3cc(S(N)(=O)=O)ccc3OCC)nc12 55%
O=C(NCCc1ccco1)c1nn(Cc2ccccc2)c(=O)c2ccccc12 49.5%

activation, inactive:
CCc1ccccc1S(=O)(=O)Cc1ccc(C(=O)NCCc2ccccc2)o1 2.27%
CC(=O)Nc1cccc(-c2cc(NC(C)=O)c3ncc(-c4ccccc4)n3c2)c1 5.87%
O=C(Oc1ccc(C(=S)N2CCOCC2)cc1)c1ccc(F)cc1 -0.5%
CC(=O)C1(C(=O)Nc2nccs2)CC(c2ccccc2C(F)(F)F)=NO1 (stereo not drawn) 1.69%
Cc1ccc(SCC(=O)NNC(=O)c2ccc(S(C)(=O)=O)cc2)cc1 4.75%
CC(=O)Nc1cc(-c2ccccc2F)cn2c(-c3cccc(C(F)(F)F)c3)cnc12 3.33%
CCN(CC)C(=O)C(=O)c1cn(CC(=O)NCc2ccc3c(c2)OCO3)c2ccccc12 -1.28%
COC(=O)c1ccc2nc(-c3ccc(OC)c(OC)c3)c(Cc3ccccc3)n2c1 20.9%
O=C(Nc1ccccc1Cl)NC1(C(=O)N2CCOCC2)CCCCC1 0.64%
Cc1cc(C)c(C#N)c(SCc2ccc3c(c2)OCO3)n1 6.77%
COc1cccc2cc(C(C)N(CCCN3CCOCC3)C(=O)Nc3ccc(Cl)cc3)oc12 (stereo not drawn) 2.29%
CC(=O)c1cccc(-n2nnnc2SCC(=O)NNC(=O)C2CCCCC2)c1 1.65%
CC(CCc1ccc(O)cc1)NCc1ccc(Cl)cc1Cl (stereo not drawn) -2.85%
CN(C(=O)CC(NC(=O)c1ccccc1)(c1ccccc1)c1ccccc1)c1ccccc1 -19.3%
CCOc1ccc(-n2cnc3c(=O)[nH]c(N)nc32)cc1 20.7%
CC(C)C(NC(=O)c1c(F)cccc1F)C(=O)NNC(=O)c1ccccc1 (stereo not drawn) 3.58%
CC(Oc1ccc(F)cc1F)C(=O)/C=C/N(C)C (stereo not drawn) 1.84%
CCN(Cc1ccccc1)C(=O)CCS(=O)(=O)c1ccc2c(c1)oc(=O)n2C 4.57%
O=C1Nc2ccccc2NC(c2ccc3c(c2)OCO3)=C1N(Cc1ccc(F)cc1)C(=O)c1ccco1 -16.8%
CC(=O)C[C@H](O)CC(=O)[C@@H]1OC(=O)[C@@H](C)C/C=C\Cc2ccccc21 5.5%
O=C1OCC2=C1C(c1ccccc1)CC(=O)N2c1cccc(F)c1 (stereo not drawn) 3.79%
CC(C)COC(=O)c1ccc(NC(=O)C2C3C=CC(C3)C2C(=O)O)cc1 (stereo not drawn) 6.16%
CC(C)[C@H](NC(=O)c1ccc(F)cc1)C(=O)OCC(=O)NC(=O)c1cccn1C -6.93%
Cc1nc(CNc2ncnc3ccc(-c4ccc5c(c4)OCO5)cc23)cs1 3.38%
O=C(CCCCCCCC(=O)N1CCCCC1)N1CCCCC1 2.66%
CCCCN(C)CCNC(=O)C1CCCN(S(=O)(=O)c2cccc3nsnc23)C1 (stereo not drawn) 4.51%
CCN(C(=O)COC(=O)c1ccc(COc2ccc3c(C)cc(=O)oc3c2)cc1)C1CCS(=O)(=O)C1 (stereo not drawn) -1.49%
C=CCC1(CC=C)CCCN1C(=O)c1cc(COc2ccc(-n3cncn3)cc2)on1 -1.1%
Nc1nnc(SCC(=O)NCC(=O)Nc2ccc(F)c(F)c2F)s1 -0.75%
CCN(CC)C(=O)Cn1cc(S(=O)(=O)CC(=O)NCc2ccc3c(c2)OCO3)c2ccccc21 2.01%
Nc1ncnc(Nc2cccc(Cl)c2Cl)n1 1.89%
CN(CC(=O)Nc1ccccc1Cl)C(=O)COc1cccc2c1OC(C)(C)C2 -1.31%
O=C(COc1cccnc1[N+](=O)[O-])Nc1ccc(Cl)cc1F -6.77%
Cc1oc2nc(SCC(=O)Nc3ccc(S(N)(=O)=O)cc3)nc(NC(=O)c3ccccc3)c2c1C -7.74%
CS(=O)(=O)N(CC(=O)N1CCN(c2cccc(Cl)c2)CC1)c1ccccc1 -0.13%
COc1ccccc1NC(=O)CSc1nnc(Cn2nnc(-c3ccccc3)n2)n1-c1ccccc1 -7.79%
Cc1nnc(NC(=O)CSc2nc(C3CCCCC3)nc3ccccc23)s1 3.79%
N#Cc1ccccc1S(=O)(=O)N1CCN(Cc2c(O)ccc3ccccc23)CC1 2.67%
CC1(C)O[C@@H]2[C@H](O1)[C@@H](COS(=O)(=O)O)O[C@H]2n1cnc2c(=O)[nH]cnc21 9.84%
C[C@H]1NS(=O)(=O)c2cc(Cl)ccc2O[C@@H]1c1ccccc1 1.13%
Cc1cc(C)n(-c2nc(O)cc(=O)[nH]2)n1 6.13%
CCCN=C1NC(=O)C(CC(=O)NCCc2ccc(OC)c(OC)c2)S1 (stereo not drawn) -2.43%
NC(=O)NC(=O)C(OC(=O)CCNS(=O)(=O)c1ccccc1)c1ccccc1 (stereo not drawn) 0.79%
CC(=O)c1cccc(NC(=O)CN2C(=O)c3cccnc3Oc3ccc(Cl)cc32)c1 -2.67%
CCOC(=O)c1ccccc1NC(=O)COC(=O)C(Cc1c[nH]c2ccccc12)NC(C)=O (stereo not drawn) -17.1%
COC(=O)c1ccc2nc(C3CCCCC3)c(Cc3cccc(F)c3)n2c1 3.29%
Cc1ccccc1C(=O)OC1OC(=O)C(Cl)=C1Nc1ccccc1 (stereo not drawn) 2.61%
Cc1c2cnn(CC(=O)NCc3ccccn3)c(=O)c2c(C)n1Cc1ccc(Cl)cc1 0.59%
CC(=O)Nc1ccc(S(=O)(=O)NC2(C(F)(F)F)C(=O)Nc3c2c(=O)[nH]c(=O)n3Cc2ccccc2)cc1 (stereo not drawn) -0.18%
CCCOc1ccc(CN(CCO)CCO)cc1C(=O)OC 3.92%
COc1ccccc1CCCNC(=O)C1CCC(=O)N(CCN2CCOCC2)C1 (stereo not drawn) 0.93%
O=C(CCSc1ccccc1)N1CCN(c2ccccc2F)CC1 -0.35%
O=C(Nc1nccs1)C1CCN(S(=O)(=O)c2ccc(Cl)c(C(F)(F)F)c2)CC1 -2.77%
Cc1cc(Cl)ccc1OCc1nc(-c2ccncc2)no1 -5.32%
Cc1cccc(C(=O)NC2CCN(CC(=O)Nc3cccc(Cl)c3)CC2)c1 1.44%
COC(=O)CN(c1cccc(C(C)=O)c1)S(C)(=O)=O -0.3%
COc1cccc(CNCCc2c[nH]c3ccccc23)c1OCc1ccccc1F -11.1%
O=S(=O)(Cc1nnnn1-c1ccccc1)c1ccccc1 3.43%
C=CCN(Cc1ccc2c(c1)OCO2)C(C#CC1CC1)C(C)(C)C (stereo not drawn) -14.9%
CCCc1nc2ccccc2c(C(=O)OCc2nnc(-c3cc(OC)c(OC)c(OC)c3)o2)c1CC 27.3%
CC1(C)O[C@@H]2[C@H](O1)[C@@H](COS(=O)(=O)O)O[C@H]2n1ccc(=O)[nH]c1=O 1.28%
CCn1c(CNC(=O)c2ccccc2)nnc1SCC(=O)N1CCN(c2ccccc2)CC1 1.17%
O=C(Cc1ccc(-n2c(=O)c3sccc3n(Cc3ccc(F)cc3)c2=O)cc1)NCc1ccco1 6.68%
O=C1CSC(c2cccc(F)c2)N1c1ccc(O)cc1 (stereo not drawn) 2.71%
CCC/C(C)=N\Nc1nc2c(c(=O)n(C)c(=O)n2C)n1C -1.79%
CCNC(=O)C1(C)CCN(C(=O)c2ccccc2)C1 (stereo not drawn) 1.62%
CS(=O)(=O)N(CC(=O)Nc1ccc(F)cc1)C1CCCCC1 0.74%
Fc1cccc(Cc2c(-c3cccc(Cl)c3)nc3ccc(Br)cn23)c1 -1.56%
CCN(CC(=O)NCc1cccs1)S(=O)(=O)c1ccc(NC(C)=O)cc1 5.26%
Cc1ccc(C)n1-c1ccncc1 1.81%
O=C(CSc1n[nH]c(=O)n1-c1ccccc1)Nc1ccccc1C(F)(F)F -2.36%
CCN(CC(=O)NCCCN1CCOCC1)S(=O)(=O)c1cc(Cl)ccc1Cl -0.24%
CCc1nc2c(OCc3ccccc3)cccn2c1N(C)C(=O)c1ccco1 3.48%
COc1ccnc2c1c(=O)n(Cc1cccc(F)c1)c(=O)n2C 9.01%
O=C(NCc1ccc2c(c1)OCO2)c1sccc1Br 8.92%
C=CCn1c(=O)c(C(=O)NCc2ccc3c(c2)OCO3)c(O)c2ccccc21 5.25%
CCCCNC(=O)c1nc(C2CCN(S(=O)(=O)c3ccc(F)c(F)c3)CC2)oc1-c1cccc(C(F)(F)F)c1 1.59%
COC(=O)[C@@]12CCCCC3=C1N(CCC3)C(=O)[C@H]2CC(=O)NCc1cccc2ccccc12 -3.99%
C[C@@H]1CN([C@@H](C)CO)C(=O)CCCn2nncc2CO[C@H]1CN(C)Cc1ccc(C(F)(F)F)cc1 -5.26%
Cc1ccc(NC(=O)CSCC(=O)N2CCOCC2)cc1 2.72%
CC(=O)Nc1ccc(NC(=O)CSc2nnnn2-c2ccccc2F)cc1 -2.78%
O=C(OCC(=O)N1CCCCCC1)c1cnc(Cl)c(Cl)c1 4.57%
